Laboratory results: PubChem BioAssay (NCI)
The panel holds about 83,000 compounds, 20% with a hit somewhere; the sample as a whole holds those more often.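 Plates (96-well) were seeded with cells, treated with compound at one concentration, and incubated for 48 hours before percent growth was determined.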 Unmarked numbers belong to inactive results. Calls of active or inactive are those of the source. How the source made its calls: active means growth percent below 10; inactive means the rest.

How the values were obtained:
Test in all cases: NCI-60 one-dose screen, 48 h (100 = growth as untreated, 0 = no growth, -100 = all killed)
Conditions in all cases: 10 µM unless noted
[1] = test system: NCI-H23 lung
[2] = test system: NCI-H226 lung
[3] = test system: NCI-H322M lung
[4] = test system: HOP-62 NSCLC
[5] = test system: NCI-H460 lung
[6] = test system: HOP-92 NSCLC
[7] = test system: NCI-H522 lung
[8] = test system: A549/ATCC NSCLC
[9] = test system: 786-0 renal
[10] = test system: COLO 205 colon

Structure (SMILES) | growth [1] | growth [2] | growth [3] | growth [4] | growth [5] | growth [6] | growth [7] | growth [8] | growth [9] | growth [10]
S=C(NCc1ccccc1)N1CCC(CCCC2CCN(C(=S)NCc3ccccc3)CC2)CC1 | 90% | 91.4% | 118% | 97.2% | 106% | 77.5% | 80.2% | 95.5% | 101% | 110%
CN(C)CCOC(=O)Nc1ccc(Cc2ccc(NC(=O)OCCN(C)C)cc2)cc1 | 94.1% [100 µM] | 111% [100 µM] | 96.8% [100 µM] | 97.7% [100 µM] | 92% [100 µM] | 32.7% [100 µM] | 85.2% [100 µM] | 75.8% [100 µM] | 60.1% [100 µM] | 84.2% [100 µM]
O=C(CC(CC(=O)c1ccccc1)c1ccccn1)c1ccccc1 | 92.9% | 95.7% | 102% | 105% | 102% | 94.7% | 95.1% | 98.5% | 113% | 101%
Cc1onc(-c2c(F)cccc2Cl)c1-c1ncc(-c2ccc(Br)cc2)o1 | 42.1% | 73.1% | 61.9% | 59.3% | 4.75% (active) | 61.3% | 41.9% | 41.7% | 10.7% | 49.6%
COc1cccc(N=CNc2cccc(OC)c2)c1 | 98.3% | 99.7% | 96% | 103% | 109% | 93.5% | 85.6% | 92.4% | 98.8% | 107%
Nc1ccn(C2OC(CO)C(O)C2F)c(=O)n1 (stereo not given) | 83.7% | 101% | 107% | 63.5% | 70.1% | 78.3% | 51.4% | 68% | 79.9% | 65.1%
COC1CC(OC(=O)c2ccc([N+](=O)[O-])cc2)C(COC(=O)c2ccc([N+](=O)[O-])cc2)O1 (stereo not given) | 105% | 88.9% | 113% | 118% | 105% | 82.8% | 118% | 103% | 105% | 112%
Oc1cc2ccccc2c(-c2c(O)c(O)cc3ccccc23)c1O | 41.5% | 39.6% | 47.9% | 42.3% | 9.65% (active) | -22.5% (active) | 1.24% (active) | 36.1% | 50% | 58.1%
CCCCCCCCCCCCSC1=C(Cl)C(=O)C(OC)=C(OC)C1=O | 43.7% | 74.6% | 75.8% | 75.2% | 18.2% | 57.9% | -63.3% (active) | 29.4% | 65.6% | 55.4%
BrCc1cccc(C[P+](c2ccccc2)(c2ccccc2)c2ccccc2)c1 | 87% | 73.7% | 89% | 33.8% | 48.5% | 32% | 24.6% | 69.4% | 98.8% | -35.3% (active)
CC(C)C1CCC(C)C(O)C1 (stereo not given) | 110% | 102% | 105% | 95.3% | 108% | 102% | 92.8% | 88.7% | 105% | 111%
O=C(c1ccccc1)c1ccc(-c2ccc(O)cc2)cc1 | 66.1% | 89.3% | 37.8% | 43% | 43.8% | 71.7% | 25.8% | 38.6% | 72.8% | 142%
NC(=S)N/N=C/c1ccc(Cl)cc1 | 98.1% | 97.5% | 104% | 113% | 106% | 91% | 87.8% | 106% | 104% | 131%
Cc1ccc2nc(N)nnc2c1 | 94.6% | 103% | 112% | 105% | 112% | 71.9% | 99% | 109% | 98.4% | 141%
CCC1CCC(C)NC1 (stereo not given) | 91.3% | 93.4% | 108% | 101% | 99.7% | 87.3% | 99.2% | 105% | 102% | 103%
CCOc1ccc(C(=O)NCC(C)C)cc1 | 107% | 104% | 101% | 95.8% | 103% | 103% | 97.8% | 108% | 97.6% | 101%
Cc1[nH]c(=S)[nH]c(=O)c1C | 101% | 99.7% | 114% | 107% | 109% | 125% | 95.4% | 94.3% | 106% | 115%
CN=S(=O)(OCCCCCOS(=O)(=NC)c1ccc(C)cc1)c1ccc(C)cc1 (stereo not given) | 89.1% | 86% | 101% | 101% | 55.7% | 59.2% | 116% | 119% | 99.3% | 113%
O=C1C=CC(=O)C2=C1CCCC2 | 86.4% | 79.6% | 92% | 92.4% | 95.9% | 135% | 94% | 95.8% | 107% | 110%
C=CC(C)C(C)(C)O (stereo not given) | 108% | 98.8% | 98.3% | 102% | 102% | 105% | 94.4% | 94.6% | 89.4% | 110%
CC(C)(CC(=O)O)CC(=O)O | 100% | 96.5% | 96.7% | 111% | 102% | 96.6% | 98.5% | 101% | 102% | 119%
Cc1ccc(C)c(CCO)c1 | 117% | 91.8% | 108% | 92.4% | 105% | 68.3% | 97.8% | 92.6% | 97.2% | 105%
O=C(Nc1c(Cl)cc(Cl)cc1Cl)ON=C1CCCCC1 | 104% | 99.4% | 106% | 100% | 111% | 132% | 95.2% | 99.2% | 99.8% | 126%
CCCC(=O)c1cccs1 | 95.3% | 93.2% | 112% | 99.9% | 105% | 84.7% | 107% | 99.3% | 92.1% | 111%
Nc1cccc2cccc(O)c12 | 90.6% | 96.1% | 79.2% | 104% | 86.5% | 83.8% | 70.5% | 106% | 108% | 102%
CC(C)c1ncc([N+](=O)[O-])n1C | 103% | 102% | 126% | 118% | 106% | 104% | 96.4% | 96.9% | 108% | 108%
Nc1cc(N)ncn1 | 95.1% | 93.9% | 103% | 112% | 107% | 96% | 104% | 103% | 104% | 104%
